Results taken from PubChem BioAssay (Tox21).
Several values for one entry are separate records, joined by “and”; a condition that tells them apart may be missing. Identical values can stand only once. Records with an inconclusive call do not appear. Where a call stands in place of a potency, no number is given. The source holds several records for some structures; these can differ, active in one and inactive in another. Activity calls are given as the source filed them. Unless noted, calls follow the shape of the full dose curve.

How the values were obtained:
[1] = qHTS assay to identify small molecule agonists of the vitamin D receptor (VDR) signaling pathway - cell viability counter screen (AID 743224; active = well fitted curve in the direction sought with a large enough effect in the repeat runs; an effect the other way counts as inactive or inconclusive; also: nearly all actives have a fitted effect of over 50% in size)
Method in brief: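 CellTiter-Glo viability readout on VDR-bla cells, measured after 16 h of compound treatment at 37C in the same wells.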

[2] = qHTS assay to identify small molecule antagonists of the vitamin D receptor (VDR) signaling pathway - cell viability counter screen (AID 743225; active = well fitted curve in the direction sought with a large enough effect in the repeat runs; an effect the other way counts as inactive or inconclusive; also: nearly all actives have a fitted effect of over 50% in size)
Method in brief: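 Same-well multiplex: following 16 h treatment of HEK 293T cells carrying a UAS-driven beta-lactamase reporter with compound and agonist (3 nM final), and a 2 h FRET substrate step, CellTiter-Glo was added and luminescence read after 30 min.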

[3] = qHTS assay to identify small molecule agonists of the NFkB signaling pathway - cell viability counter screen (AID 1159515); also: nearly all actives have a fitted effect of over 55% in size
Method in brief: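 Tox21 library compounds were tested for cytotoxicity against NFkB-bla ME-180 cells during a 5 hr exposure at 37 C. CellTiter-Glo luminescence served as the viability read-out.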

[4] = qHTS assay to identify small molecule agonists of the endoplasmic reticulum stress response signaling pathway (AID 1159516; active = well fitted activation curve with a large enough effect in the signal ratio in the repeat runs, not every such curve was filed as active; the % refers to the signal ratio)
Method in brief: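 Fluorescence at 460 and 530 nm (405 nm excitation) reports beta-lactamase from an ER stress response element in HeLa cells treated 5 hr at 37 C.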

[5] = qHTS assay to identify small molecule agonists of the endoplasmic reticulum stress response signaling pathway - cell viability counter screen (AID 1159517); also: nearly all actives have a fitted effect of over 50% in size
Method in brief: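 After overnight attachment, ESRE-bla HeLa cells were treated with Tox21 library compounds for 5 hr. CellTiter-Glo luminescence, read 30 min post-addition at room temperature, reported viability.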

[6] = qHTS assay to identify small molecule antagonists of the retinoid-related orphan receptor gamma (ROR-gamma) signaling pathway - cell viability counter screen (AID 1159520; active = well fitted curve in the direction sought with a large enough effect in the repeat runs; an effect the other way counts as inactive or inconclusive; also: nearly all actives have a fitted effect of over 50% in size)
Method in brief: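 Cytotoxicity was read from cellular ATP (CellTiter-Glo luminescence) after 16 hr at 37 C with 1 uM doxycycline induction. The inducer was added 2 hr after compound transfer to Tet-on ROR gamma CHO cells.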

[7] = target: Nuclear receptor ROR-gamma (Homo sapiens) (UniProt P51449); assay: qHTS assay to identify small molecule antagonists of the retinoid-related orphan receptor gamma (ROR-gamma) signaling pathway (AID 1159521; active = well fitted curve in the direction sought with a large enough effect in the repeat runs; an effect the other way counts as inactive or inconclusive; also: nearly all actives have a fitted effect of over 50% in size)
Method in brief: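 Inducible-expression reporter assay: doxycycline (1 uM final) switched on RORγ in CHO cells bearing a ROR response element-luciferase construct, with test compounds present from 2 h beforehand. Decreased luminescence after 16 h defined antagonist activity.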

[8] = qHTS assay to identify small molecule agonists of the AP-1 signaling pathway - cell viability counter screen (AID 1159525); also: nearly all actives have a fitted effect of over 55% in size
Method in brief: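 Intracellular ATP by Cell Titer Glo luminescence (30 min, RT) in the same ME-180 AP-1-bla wells after the 5 h compound exposure at 37 °C. Normalised to tetra n-octyl ammonium bromide and DMSO controls.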

[9] = qHTS assay to identify small molecule agonists of the AP-1 signaling pathway (AID 1159526)
Potency is read from the fitted curve at half-maximal effect.

| Compound | Potency [1] | Potency [2] | Potency [3] | Potency [4] | Potency [5] | Potency [6] | Potency [7] | Potency [8] | Potency [9] |
| --- | --- | --- | --- | --- | --- | --- | --- | --- | --- |
| O=c1[nH]cc(F)c(=O)[nH]1 | inactive | inactive | inactive | inactive | inactive | inactive | 4.49 µM (active) and inactive | inactive | inactive |
| O=C(O)CC(O)C(=O)O (stereo not drawn) | inactive | inactive | inactive | inactive | inactive | inactive | inactive | inactive | inactive |
| Oc1ccccc1 | inactive | inactive | inactive | inactive | inactive | inactive | inactive | inactive | inactive |
| CCCc1cc(=O)[nH]c(=S)[nH]1 | inactive | inactive | inactive | inactive | inactive | inactive | inactive | inactive | inactive |
| F[B-](F)(F)F | inactive | inactive | inactive | inactive | inactive | inactive | inactive and 49.2 µM (active) | inactive | inactive |
| C=C(C)C(=O)OCC(C)O (stereo not drawn) | inactive | inactive | inactive | inactive | inactive | inactive | inactive | inactive | inactive |
| CC(=O)CCC(=O)O | inactive | inactive | inactive | inactive | inactive | inactive | inactive | inactive | inactive |
| CC1(C)O[C@@H]2C[C@H]3[C@@H]4CCC5=CC(=O)C=C[C@]5(C)[C@@]4(F)[C@@H](O)C[C@]3(C)[C@]2(C(=O)CO)O1 | inactive | inactive | inactive | inactive | inactive | inactive | inactive | inactive | inactive |
| O=c1[nH]cnc2c1ncn2[C@H]1CC[C@@H](CO)O1 | inactive | inactive | inactive | inactive | inactive | inactive | inactive | inactive | inactive |
| CCOC(N)=O | inactive | inactive | inactive | inactive | inactive | inactive | inactive | inactive | inactive |
| CN(N=O)C(=O)N[C@@H]1[C@@H](O)[C@H](O)[C@@H](CO)O[C@@H]1O | inactive | inactive | inactive | inactive | inactive | inactive | inactive | inactive | inactive |
| C/C=C/C=C/C(=O)O | inactive | inactive | inactive | inactive | inactive | inactive | inactive | inactive | inactive |
| Nc1ccc(S(N)(=O)=O)cc1 | inactive | inactive | inactive | inactive | inactive | inactive |  | inactive | inactive |
| CN(C)C(=S)SC(=S)N(C)C | 1.26 µM (active) and 692 nM (active) and 1.06 µM (active) | inactive | 5.02 µM (active) and 977 nM (active) and 6.74 µM (active) |  | inactive | 2.37 µM (active) | 703 nM (active) and 770 nM (active) and 1.06 µM (active) | 11.2 µM (active) and 5.49 µM (active) and 16.9 µM (active) |  |
| Cc1ccc(S(=O)(=O)O)cc1 | inactive | inactive | inactive | inactive | inactive | inactive |  | inactive | inactive |
| CC/C(=C(\c1ccccc1)c1ccc(OCCN(C)C)cc1)c1ccccc1 |  | inactive and 15.6 µM (active) and 21.3 µM (active) | 26.8 µM (active) [middle of 5 runs] |  | 49 µM (active) [middle of 4 runs] | 61.1 µM (active) [middle of 4 runs] | 27.5 µM (active) [middle of 5 runs] | 23.9 µM (active) [middle of 5 runs] |  |
| CC(=O)CC(c1ccccc1)c1c(O)c2ccccc2oc1=O (stereo not drawn) | inactive | inactive | inactive | inactive | inactive | inactive | inactive | inactive | inactive |
| CC(C)c1c(C(=O)Nc2ccccc2)c(-c2ccccc2)c(-c2ccc(F)cc2)n1CC[C@@H](O)C[C@@H](O)CC(=O)O | inactive | inactive | inactive | inactive | inactive |  | 1.86 µM (active) and 11.4 µM (active) and 2.66 µM (active) | inactive | inactive |
| COc1ccc(CN(CCN(C)C)c2ccccn2)cc1 | inactive | inactive | inactive | inactive | inactive | inactive | inactive | inactive |  |
| O=S1(=O)OC(c2ccc(O)cc2)(c2ccc(O)cc2)c2ccccc21 | inactive | inactive | inactive | inactive | inactive | inactive | inactive | inactive | inactive |
| Cc1ncc([N+](=O)[O-])n1C | inactive | inactive | inactive | inactive | inactive | inactive |  | inactive | inactive |

| Compound | Potency [1] | Potency [2] | Potency [3] | Potency [4] | Potency [5] | Potency [6] | Potency [7] | Potency [8] | Potency [9] |
| --- | --- | --- | --- | --- | --- | --- | --- | --- | --- |
| CC(O)(P(=O)(O)O)P(=O)(O)O | inactive | inactive | inactive | inactive | inactive | inactive |  | inactive | inactive |
| CC12CCC(CC1)C(C)(C)O2 | inactive | inactive | inactive | inactive | inactive | inactive | inactive | inactive | inactive |
| CCCCCCCCCCCCCCCC[N+](C)(C)Cc1ccccc1 | 31.9 µM (active) and 8.86 µM (active) and 26.6 µM (active) | 45 µM (active) and 17.7 µM (active) and 21.3 µM (active) | 56.7 µM (active) and 49.8 µM (active) and 21.3 µM (active) |  | 25.3 µM (active) and 39.6 µM (active) | 70.8 µM (active) and 55.5 µM (active) and 29.8 µM (active) | 56.2 µM (active) and 27.8 µM (active) and 13.3 µM (active) | 40.1 µM (active) and 49.8 µM (active) and 23.9 µM (active) |  |
| CN(C)CCOC(c1ccccc1)c1ccccc1 | inactive | inactive | inactive | inactive | inactive | inactive | inactive | inactive | 49.3 µM (active) |
| CC1(C)S[C@@H]2[C@H](NC(=O)[C@H](N)c3ccccc3)C(=O)N2[C@H]1C(=O)O | inactive | inactive | inactive | inactive | inactive | inactive |  | inactive | inactive |
| Nc1c2c(nc3ccccc13)CCCC2 | inactive | inactive | inactive |  | inactive | inactive | inactive | inactive | inactive |
| Cc1cc(C)nc(NS(=O)(=O)c2ccc(N)cc2)n1 | inactive | inactive | inactive | inactive | inactive | inactive |  | inactive | inactive |
| Cc1cn([C@H]2C=C[C@@H](CO)O2)c(=O)[nH]c1=O | inactive | inactive | inactive | inactive | inactive | inactive | inactive | inactive | inactive |
| CCOc1ccc(NC(C)=O)cc1 | inactive | inactive | inactive | inactive | inactive | inactive | inactive | inactive | inactive |
| CNNCc1ccc(C(=O)NC(C)C)cc1 | inactive | inactive | inactive | inactive | inactive | inactive |  | inactive | inactive |
| CCc1nc(N)nc(N)c1-c1ccc(Cl)cc1 | 17.4 µM (active) |  | inactive | inactive | inactive | inactive | inactive | inactive |  |
| O=C1OC2(c3ccccc31)c1cc(Br)c(O)c(Br)c1Oc1c2cc(Br)c(O)c1Br | inactive | inactive | inactive |  | inactive | inactive | inactive | inactive | inactive |
| CCCCCCc1ccc(O)cc1O | 38.9 µM (active) and inactive | 49 µM (active) | inactive | inactive | inactive | 61.3 µM (active) and inactive | inactive | 43.8 µM (active) and inactive |  |
| CCCCOC(=O)c1ccc(O)cc1 | inactive | inactive | inactive | inactive | inactive | inactive | inactive | inactive | inactive |
| COc1ccc2c(c1)c(CC(=O)O)c(C)n2C(=O)c1ccc(Cl)cc1 | inactive | inactive | inactive | inactive | inactive | inactive |  | inactive | inactive |
| Cc1cc(=O)oc2cc(O)ccc12 | inactive | inactive | inactive | 49 µM (active) and 19 µM (active) | inactive | inactive |  | inactive | inactive |
| Cc1c(C(=O)O)c(O)cc2c1C(=O)c1c(O)c([C@@H]3O[C@H](CO)[C@@H](O)[C@H](O)[C@H]3O)c(O)c(O)c1C2=O | inactive | inactive | inactive | inactive | inactive | inactive | inactive | inactive | inactive |
| O=C1c2c(O)cccc2Cc2cccc(O)c21 | inactive | inactive | inactive |  | inactive | inactive | inactive | inactive | inactive |
| CCCCCCCCCCCC[N+](C)(C)Cc1ccccc1 | 27 µM (active) and 29.9 µM (active) and 13.3 µM (active) | 19.1 µM (active) and 15 µM (active) and 21.3 µM (active) | 53.9 µM (active) and 47.4 µM (active) and 23.9 µM (active) |  | 17 µM (active) and 21.2 µM (active) and 26.8 µM (active) | 67.3 µM (active) and 66.4 µM (active) and inactive | 47.6 µM (active) and 21.1 µM (active) | 23.9 µM (active) |  |
| CN(C)C(=O)Nc1ccc(Cl)c(Cl)c1 | inactive | inactive | inactive | inactive | inactive | inactive | inactive | inactive | inactive |
